PAX8 inh HTS – inhibitors of PAX8-driven TPO luciferase reporter, primary screen, RMG-I cells, single concentration. SteadyGlo, 24 h. inhibition, % at 12.6 µM. 360,000 tested, 1.2% active. AID 652154, 2013;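 active means mean replicate inhibition at least 60% with every replicate also reaching 60%; inconclusive means only one of the two criteria is met; inactive means mean below 60% and not all replicates reaching 60%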;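 further: luciferase light reporting Pax8 driven TPO promoter activity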
TROY signal inh – inhibitors of TROY-driven NF-kB signaling, primary screen, Q293 LMP1-TROYcd cells, NF-kB luciferase, uHTS; inhibition, % at 10 µM; AID 1347056, 2019; Q293 LMP1-TROYcd NF-kB luciferase reporter, 4 h; 360,000 tested, 0.98% active;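 active means compounds whose plate-normalised and pattern-corrected inhibition of the luciferase reporter signal at the single screening dose is 50% or more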
EWS-Fli block – EWS/Fli-driven NR0B1 reporter inhibitors, primary screen, A673 cells, NR0B1 luciferase, luminescence, MLPCN library | viability-normalised | inhibition, % at 12.6 µM | 350,000 tested, 0.67% active;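 active means mean inhibition of at least 50% after viability correction, with every replicate also passing that limit; inconclusive means mean reaches 50% but only one of two replicates passes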;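 further: firefly luciferase signal divided by Alamar Blue viability fluorescence both relative to DMSO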
TWEAK-Fn14 inh – inhibitors of TWEAK-Fn14 signaling, primary screen, luciferase reporter cells, uHTS; TWEAK-stimulated Fn14 reporter cells, luciferase luminescence, 8 h; 360,000 tested, 2% active; inhibition, % at 10 µM; in the data active means inhibition above about 50%
LGR2 inh – inhibitors of bursicon-induced LGR2 CRE-luciferase signal, primary screen, cell-based, HEK293, CRE-luciferase reporter, bursicon stimulation; Drosophila bursicon receptor LGR2 (rickets); bursicon-stimulated, 4 h; inhibition, % at 9.99 µM; 380,000 tested, 0.35% active; AID 720647, 2013;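 active means drop in luminescence signal, shown as inhibition above about 50% in the replicate tests, limit read from the data, passing the limit was not always enough; inconclusive means probably only some replicates passing the limit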;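 further: agonist challenge used bursicon conditioned medium at about half maximal strength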
Each line names hits and unclear results; the compound was inactive in the other large screens; ! = not confirmed by another sample. A selection: hits, their analogues and other compounds. The true share with any hit is near 2.8%.

Cc1ccc(N2C(=O)c3cccc4c([N+](=O)[O-])ccc(c34)C2=O)c2cccnc12	none
COc1ccccc1N1CCN(C(=S)Nc2ccccc2)CC1	none
Cc1ccc(S(=O)(=O)N2CCN(CC(=O)Nc3ccc(N4CCOCC4)cc3)CC2)cc1C	PAX8 inh HTS 73.9
CNC(=O)/C(C#N)=C/c1c(N2CC(C)OC(C)C2)nc2ccccn2c1=O (configuration not stated)	none (no result: EWS-Fli block)
COc1ccc2ccc3c(c2c1)N=CC1(O3)N(C)c2ccccc2C1(C)C (configuration not stated)	none (no result: PAX8 inh HTS, EWS-Fli block, LGR2 inh)
NC(=S)N/N=C/c1ccccc1OCCSc1ccc(Cl)cc1	TWEAK-Fn14 inh 61 (no result: EWS-Fli block)
CN1CCN(c2ccc(NC(=O)c3sc4ccccc4c3Cl)cc2)CC1	TROY signal inh 60, LGR2 inh 64
Cc1ccc(S(=O)(=O)Nc2ccc3c(c2)C(=O)N([C@@H](C)CO)C[C@@H](C)[C@@H](CN(C)Cc2ccc(Cl)c(Cl)c2)O3)cc1	none (no result: PAX8 inh HTS, TROY signal inh, TWEAK-Fn14 inh)
CCCNC(=O)C[C@H]1CC[C@@H]2[C@@H](COc3ccc(NC(=O)c4cccc(OC)c4)cc3C(=O)N2C)O1	none (no result: TROY signal inh, TWEAK-Fn14 inh)
CCC(=O)NC1=C(Nc2ccc(N)cc2)C(=O)c2ccccc2C1=O	TWEAK-Fn14 inh 51.6
Cc1ccc(OCC(=O)Nc2ccc3c(c2)nc(CCN2CCN(c4ccccn4)CC2)n3C)cc1	none
C[C@@H]1CN([C@@H](C)CO)C(=O)c2cc(NC(=O)c3ccncc3)ccc2O[C@@H](C)CCCCO[C@H]1CN(C)Cc1ccc(C(F)(F)F)cc1	none (no result: TROY signal inh, TWEAK-Fn14 inh)
COc1ccc(S(=O)(=O)N(C)C[C@@H]2OCCCC[C@@H](C)Oc3ccc(NS(=O)(=O)c4ccc(F)cc4)cc3C(=O)N([C@@H](C)CO)C[C@H]2C)cc1	none (no result: TROY signal inh, TWEAK-Fn14 inh)
CO[C@@H]1CN(C)C(=O)c2ccc(NC(C)=O)cc2OC[C@@H](C)N(Cc2ccc(F)cc2)C[C@H]1C	none (no result: PAX8 inh HTS, TROY signal inh, TWEAK-Fn14 inh)
COc1ccc(-c2csc(NC(=O)Cc3ccccc3F)n2)cc1OC	none
CC(C)(C)c1ccc(C(=O)CC(=O)c2cc(Cl)ccc2O)cc1	none (no result: PAX8 inh HTS, EWS-Fli block, LGR2 inh)
Cc1cc(NC(c2ccc(Cl)cc2)c2ccc3cccnc3c2O)no1 (configuration not stated)	none (no result: PAX8 inh HTS, EWS-Fli block, LGR2 inh)
OC[C@@H]1[C@H](c2ccc(-c3cccnc3)cc2)[C@H]2CN(CC3CCOCC3)CCCCN12	none (no result: TROY signal inh, TWEAK-Fn14 inh, LGR2 inh)
Cn1c2ccccc2c(=O)c2ccc(C#CC3(N)CCCCC3)cc21	TROY signal inh 62.3
Cc1ccc(S(=O)(=O)Nc2nnc(CC(C)(C)C)s2)cc1	TWEAK-Fn14 inh 108.5
O=C(NCCc1ccccc1)[C@H]1[C@H](CO)[C@H]2Cn3c(cccc3=O)[C@@H]1N2C(=O)C1CCC1	none (no result: PAX8 inh HTS, TROY signal inh, TWEAK-Fn14 inh)
COc1cccc(C(=O)Nc2ccc3c(c2)C(=O)N(C)C[C@@H](OC)[C@H](C)CN[C@H](C)CO3)c1	none (no result: PAX8 inh HTS, TROY signal inh, TWEAK-Fn14 inh)
O=C1C(c2ccnc3ccccc23)=C(O)c2ccccc21	TROY signal inh 59, TWEAK-Fn14 inh 94 (no result: PAX8 inh HTS, EWS-Fli block, LGR2 inh)
Cc1onc(-c2ccccc2)c1C(=O)OCC(=O)Nc1ccc(OC(F)(F)F)cc1	TROY signal inh 52.2
Clc1cccc(Cc2c(-c3ccco3)nc3ccc(Br)cn23)c1	none (no result: LGR2 inh)
NNc1nc(-c2ccccc2Cl)c2cc(Br)ccc2n1	TROY signal inh 86.5
CN1c2ccc(C3=CCCCC3)cc2[C@H]2[C@H](CCN2C(=O)NC2CCCC2)[C@@H]1CO	none (no result: PAX8 inh HTS, TROY signal inh, TWEAK-Fn14 inh, LGR2 inh)
COC(=O)c1cc(=O)nc(NN=C2c3ccccc3-c3ccccc32)s1	TWEAK-Fn14 inh 61
O=[N+]([O-])c1ccccc1N/N=C\c1ccccc1F	none
Cc1ccnc(N2C(=O)c3cccc4c([N+](=O)[O-])ccc(c34)C2=O)c1	EWS-Fli block 66 (no result: PAX8 inh HTS)
C[C@@H]1CN([C@H](C)CO)C(=O)c2cc(NC(=O)Nc3ccc4c(c3)OCO4)ccc2O[C@@H](C)CCCCO[C@@H]1CN(C)Cc1ccc(C(F)(F)F)cc1	PAX8 inh HTS 66 (no result: TROY signal inh, TWEAK-Fn14 inh)
CC(C)(C)C(=O)Nc1ccc(-c2cn3ccsc3n2)cc1	TWEAK-Fn14 inh 74 (no result: PAX8 inh HTS, EWS-Fli block, LGR2 inh)
C[C@@H]1CCCCO[C@H](CN(C)S(=O)(=O)c2ccc(F)cc2)[C@H](C)CN([C@@H](C)CO)C(=O)c2cc(N(C)C)ccc2O1	none (no result: TROY signal inh, TWEAK-Fn14 inh)
Cc1cc(C(=O)CSc2ccc(F)cc2)cc(C)c1OC(=S)N(C)C	TWEAK-Fn14 inh 100 (no result: PAX8 inh HTS, TROY signal inh, EWS-Fli block, LGR2 inh)
COc1cc2ccccc2ccc1=NO	TWEAK-Fn14 inh 62.2
COc1ccc(S(=O)(=O)Nc2ccc3c(c2)C(=O)N([C@@H](C)CO)C[C@H](C)[C@H](CN(C)C(=O)c2ccccc2)OCCCC[C@@H](C)O3)cc1	none (no result: TROY signal inh, TWEAK-Fn14 inh)
COc1ccc(C=C(C(=O)c2ccccc2)C(=O)c2ccccc2)cc1	TWEAK-Fn14 inh 52
S=c1sc2c(Cl)ncnc2n1-c1ccccc1	PAX8 inh HTS 93.3, EWS-Fli block 74.2, LGR2 inh 104.0
O=C(N/N=C/c1ccc([N+](=O)[O-])o1)c1ccc(O)cc1	EWS-Fli block 65
CCCOC1CCCN(C(=O)c2cc(COc3c(F)cccc3F)on2)C1 (configuration not stated)	none (no result: EWS-Fli block)
COc1ccc(CN(C)C[C@@H]2OCCCC[C@@H](C)Oc3ccc(NS(=O)(=O)c4c(C)noc4C)cc3C(=O)N([C@@H](C)CO)C[C@H]2C)cc1	none (no result: TROY signal inh, TWEAK-Fn14 inh)
O=Nc1c(O)c2ccccc2c2ccccc12	TWEAK-Fn14 inh 97.8, LGR2 inh 81.5
C[C@@H]1CN([C@@H](C)CO)S(=O)(=O)c2ccc(-c3ccccc3)cc2O[C@@H]1CN(C)C(=O)C1CCC1	none (no result: PAX8 inh HTS, TROY signal inh, TWEAK-Fn14 inh)
O=C(NCCN1C(=O)S/C(=C\c2ccc(OC(F)F)cc2)C1=O)C1=COCCO1	none (no result: PAX8 inh HTS, EWS-Fli block, LGR2 inh)
O=C(CCN1C(=O)c2ccccc2S1(=O)=O)Nc1cc(Cl)ccc1Cl	none
CCCC(=O)Nc1ccc2c(c1)C(=O)N(C)C[C@@H](OC)[C@H](C)CN(Cc1ccc(-c3ccccn3)cc1)[C@H](C)CO2	PAX8 inh HTS 76 (no result: TROY signal inh, TWEAK-Fn14 inh)
COc1ccc(CN(CCN(C)C)c2ccccn2)cc1	PAX8 inh HTS 83!
CCOC(=O)C(NCc1ccco1)(NC(=O)c1ccccc1)C(F)(F)F (configuration not stated)	TWEAK-Fn14 inh 87 (no result: PAX8 inh HTS, EWS-Fli block, LGR2 inh)
CC(=O)Nc1ccc2c(c1)C(=O)N(C)[C@H]1CC[C@H](CC(=O)NCc3ccc(Cl)cc3)O[C@@H]1CO2	none (no result: TROY signal inh, TWEAK-Fn14 inh)
Cc1noc(C)c1NC(=O)Nc1ccc2c(c1)C(=O)N([C@H](C)CO)C[C@H](C)[C@H](CN(C)Cc1ccc(C(F)(F)F)cc1)OCCCC[C@H](C)O2	none (no result: TROY signal inh, TWEAK-Fn14 inh)
